Paper PMC4336329 (PLoS ONE, 2015)
About 14,000 (4.5%) of roughly 310,000 compounds showed an effect of 50% or more. The effect is printed as a negative number. This is one part of a sample in which strong results are shown more often than they occur.

Molecular target: human ether-à-go-go-related gene (hERG) potassium channel (human, UniProt Q12809)
Assay: primary screen, population patch clamp on CHO cells stably expressing hERG; higher = less effect of the substance
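Further: peak tail current of the secondary pulse compared with the same well before compound.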

Sequence of human ether-à-go-go-related gene (hERG) potassium channel (Q12809 whole entry, looked up): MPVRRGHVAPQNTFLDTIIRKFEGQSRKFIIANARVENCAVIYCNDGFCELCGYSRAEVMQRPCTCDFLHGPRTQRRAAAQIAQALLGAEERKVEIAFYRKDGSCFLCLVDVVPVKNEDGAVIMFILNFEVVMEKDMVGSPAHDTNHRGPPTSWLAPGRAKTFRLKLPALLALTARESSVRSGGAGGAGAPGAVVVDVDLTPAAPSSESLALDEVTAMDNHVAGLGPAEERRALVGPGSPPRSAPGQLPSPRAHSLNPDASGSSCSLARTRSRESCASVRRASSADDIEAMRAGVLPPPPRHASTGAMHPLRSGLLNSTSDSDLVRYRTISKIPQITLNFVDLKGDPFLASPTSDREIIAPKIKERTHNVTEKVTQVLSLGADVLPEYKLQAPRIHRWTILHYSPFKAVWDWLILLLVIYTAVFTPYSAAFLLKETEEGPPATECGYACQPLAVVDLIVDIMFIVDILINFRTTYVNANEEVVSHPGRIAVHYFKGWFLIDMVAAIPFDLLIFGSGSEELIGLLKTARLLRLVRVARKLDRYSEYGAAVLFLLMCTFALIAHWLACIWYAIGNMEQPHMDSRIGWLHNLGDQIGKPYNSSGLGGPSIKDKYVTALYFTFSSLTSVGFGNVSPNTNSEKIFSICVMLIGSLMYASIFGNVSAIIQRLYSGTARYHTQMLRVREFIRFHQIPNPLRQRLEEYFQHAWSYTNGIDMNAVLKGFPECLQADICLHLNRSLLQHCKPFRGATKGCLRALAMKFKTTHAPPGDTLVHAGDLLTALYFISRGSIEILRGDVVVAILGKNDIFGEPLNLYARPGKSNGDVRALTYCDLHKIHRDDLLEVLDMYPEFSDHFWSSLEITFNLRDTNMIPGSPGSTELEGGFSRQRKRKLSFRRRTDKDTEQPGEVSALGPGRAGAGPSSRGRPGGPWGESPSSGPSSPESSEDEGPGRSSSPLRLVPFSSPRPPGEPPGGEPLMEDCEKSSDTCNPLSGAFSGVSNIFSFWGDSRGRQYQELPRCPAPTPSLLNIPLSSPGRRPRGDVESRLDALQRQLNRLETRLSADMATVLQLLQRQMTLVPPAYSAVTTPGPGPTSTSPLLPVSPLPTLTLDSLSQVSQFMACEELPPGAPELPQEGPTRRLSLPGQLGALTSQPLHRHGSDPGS

Row | SMILES | hERG current change (%, negative = inhibition) at 10uM [%]
1 | C=CCSc1nnc2nc3[nH]c4c(C)cccc4c3nn12 | 4.32
2 | COc1ccc(S(=O)(=O)N2CCCCCC2)cc1C(=O)N(C)Cc1cccs1 | -40.5
3 | C[C@]12CC[C@H](O)C[C@@H]1CC[C@@H]1[C@@H]2CC[C@]2(C)C(=O)CC[C@@H]12 | -58.3
4 | COc1ccc(O)c(CN2CCN(CCCc3ccccc3)C(CCO)C2)c1 (stereo not drawn) | -68.2
5 | CSCCC(NC(=O)COc1ccccc1)C(=O)N1CCN(c2ccccc2)CC1 (stereo not drawn) | -51.9
6 | CCOCCCN(C)C1CCN(C(=O)c2oc3ccccc3c2NC(=O)COc2cccc(C)c2)CC1 | -82.2
7 | C[C@]12CCC(=O)C=C1CC[C@@H]1[C@@H]2C(=O)C[C@]2(C)C(=O)CC[C@@H]12 | 7.99
8 | Cc1ccc(OCCNC(=O)CCC(=O)N2CCOCC2)cc1 | 15.9
9 | Cc1ccc(-c2cc(C(=O)NCCCn3ccnc3)c3ccccc3n2)s1 | -70.9
10 | Cc1ccc(CCNC(=O)C2CCCN(c3ncnc4c3nc3n4CCCCC3)C2)cc1 (stereo not drawn) | -28.7
11 | O=C(O)/C=C/c1ccc([N+](=O)[O-])o1 | 22.2
12 | COc1ccc(NC(=O)c2noc(C(C)C)c2[N+](=O)[O-])cc1 | 6.44
13 | CCn1c(SCC(=O)NC2CC2)nnc1-c1ccc(OC)cc1 | 17.4
14 | O=C(CCNS(=O)(=O)c1cccc2nsnc12)NC1CCCc2ccccc21 (stereo not drawn) | 9.49
15 | O=C1C(CSCc2ccccc2)NC(=S)N1c1ccccc1 (stereo not drawn) | 16
16 | O=C(CNC(=O)c1ccc(Br)o1)NCc1ccccc1 | 6.66
17 | COc1cccc(CN(C)C(=O)CNC(=O)c2ccc3c(c2)OCO3)c1OC | 15.3
18 | CCCN(CC1CC1)C(=O)CCc1nnc(C(OC)c2ccccc2)o1 (stereo not drawn) | -4.58
19 | O=C(O)CC/C(=N\NC(=O)CNC(=O)c1ccc(F)cc1)c1ccccc1 | 9.42
20 | Cn1cnc(S(=O)(=O)Nc2ccccc2C(=O)NCC2CC2)c1 | 13.7
21 | CCOc1cc2c(cc1OCC)-n1cccc1C(c1ccccc1OC)NC2.Cl (stereo not drawn) | -7.52
22 | CCCCc1c(O)nc(SCCN(C)C)n(-c2ccccc2)c1=O | 10.1
23 | COc1cc(/C=C2/SC(=S)N(CC(=O)O)C2=O)ccc1OCC(=O)Nc1ccc(C)c(C)c1 | -6.69
24 | CCn1ccnc1CN(C)Cc1cn(-c2ccc(C)cc2)nc1-c1cccc(C)c1 | -28.1

Row | SMILES | hERG current change (%, negative = inhibition) at 10uM [%]
25 | CCn1c(=N)n(CC(=O)c2cccc(OC)c2)c2ccccc21 | -16.6
26 | O=C(Cn1cc(C(=O)C2CC2)c2ccccc21)Nc1ccc(F)cc1 | -20.5
27 | Cc1ccc(SCC(=O)NCCCN2CCOCC2)cc1 | 15
28 | CSc1nnc(-c2ccccc2)n1C | 5.22
29 | C[C@]12CC[C@@H](O)C[C@@H]1CC[C@@H]1[C@@H]2CC[C@]2(C)C(=O)CC[C@@H]12 | 5.99
30 | COc1ccc(C(=O)NCc2ccc(N3CCN(C)CC3)cc2)cc1 | 5.1
31 | COc1cc(CNn2c(C)n[nH]c2=S)cc(Cl)c1OCc1ccc(F)cc1 | 14.4
32 | COCCN1CCN(Cc2nc(C3(c4ccc(C)cc4)CCCC3)no2)CC1 | -9.3
33 | c1csc(-c2nc3ccccn3c2NC2CCCCC2)c1 | 8.81
34 | CC(=O)c1nc(N2C(=O)CC(Cc3cccc(C)c3)C2=O)sc1C (stereo not drawn) | -16.3
35 | CCc1ccc(NC(=O)CSc2nc(=O)n(CCCN3CCOCC3)c3c2CCCC3)cc1 | -54.7
36 | CCCCn1c(SCc2nc3ccccc3s2)nc2cc(S(N)(=O)=O)ccc21 | -37.5
37 | O=C(COC(=O)CNC(=O)c1ccc(Cl)cc1Cl)NC1CCCCCCC1 | 15.8
38 | Cc1ccc(NC(=O)/C=C/C(=O)O)c([N+](=O)[O-])c1 | -67
39 | O=C(c1cccc(F)c1F)N1CCCC1 | 24.7
40 | COc1ccc(S(=O)(=O)NCCSCc2ccccc2C)cc1Br | -1.29
41 | O=C(O)c1cc(NC(=O)c2cccc(C(=O)Nc3cc(C(=O)O)cc(C(=O)O)c3)c2)cc(C(=O)O)c1 | 15.8
42 | COc1ccc(N=C2SCC(c3ccc([N+](=O)[O-])cc3)=NN2CCO)cc1 | -53.1
43 | COc1ccc(S(=O)(=O)Cc2ccc(C(=O)N3CCN(c4cccc(C)c4C)CC3)o2)cc1 | -30.6
44 | CS(=O)(=O)N(CC(=O)NCCC1=CCCCC1)c1cccc([N+](=O)[O-])c1 | -32.4
45 | CCC1(CC)NC(=O)N(CC(=O)N2CCN(S(=O)(=O)c3cccc(F)c3)CC2)C1=O | 7.12
46 | Cc1cc(OCC(=O)NCc2ccncc2)c2c(C)c(C)c(=O)oc2c1 | -40.6
47 | COc1ccc(F)cc1C(=O)C1CCCN(C(=O)CCc2ccccn2)C1 (stereo not drawn) | 2.48
48 | COc1ccc(C(=S)N2CCCC2)cc1OC | 2.36

Row | SMILES | hERG current change (%, negative = inhibition) at 10uM [%]
49 | Cc1ccc(-n2c(N)cc(=O)nc2SCC(=O)NC2CCCCC2)cc1C | 8.7
50 | C/C(=N/NC(=O)CNC(=O)C1COc2ccccc2O1)c1ccc2c(c1)OCCO2 (stereo not drawn) | -1.69
51 | O=C(NC1CCS(=O)(=O)C1)c1cc(-c2ccccc2)nc2ccccc12 (stereo not drawn) | 13.6
52 | O=C(C[n+]1cnn(CC(=O)c2ccc(Cl)cc2Cl)c1)c1ccc([N+](=O)[O-])cc1.[Br-] | -73.3
53 | Cc1ccccc1N1CCN(C2CCCN(C(=O)c3ccccn3)C2)CC1 (stereo not drawn) | -9.78
54 | Cc1c(C(=O)OC2CCC(C)CC2)[nH]c2c1C(=O)CCC2 (stereo not drawn) | -3.25
55 | Cl.OCCNCCNCc1ccccc1OCc1ccccc1 | 8.83
56 | COc1cc(OC)cc(-c2nnc(SCC(=O)N3CCOCC3)o2)c1 | 9.82
57 | Cc1cc(C)cc(OCC(=O)Nc2ccc(N3CCOCC3)cc2N2CCOCC2)c1 | -6.54
58 | N#Cc1ccc(OCC(=O)NCCN2CCOCC2)cc1 | -11.7
59 | CC1CCN(CCCNC(=O)c2ccc(CS(=O)(=O)Cc3ccc(Cl)cc3)o2)CC1 | -44
60 | Cc1cc(NO)c(C(C)C)cc1N=O | -2.87
61 | O=c1c2ccccc2oc2cc(C#Cc3ccccn3)ccc12 | 7.36
62 | Cl.OCCNc1nc(N2CCN(c3ccccc3)CC2)nc2ccccc12 | -74.6
63 | CSc1ccc(COC(=O)CCS(=O)(=O)c2ccc(C)cc2)cc1 | -9.83
64 | COCCCNC(=O)CNC(=S)N(Cc1ccccc1F)C1CCCCC1 | 4.18
65 | CCOC(=O)c1c(-c2ccccc2)csc1NC(=S)NC | -3.27
66 | COc1ccc(CCNC(=O)CN2CCN(c3ccccc3Cl)CC2)cc1 | -19
67 | O=C(NC1C2CC3CC(C2)CC1C3)c1ccc(N2CCNCC2)c([N+](=O)[O-])c1 (stereo not drawn) | -18
68 | Cc1cc(C)n(-c2nc(C)nc3c2cnn3-c2ccccc2)n1 | 13
69 | Cc1ccc(/C=C/c2nnc(-c3ccc(C)cc3)o2)cc1 | 11.3
70 | O=c1ccc(-c2nc3ccccc3n2Cc2ccc(Cl)cc2)c[nH]1 | -76
71 | O=C(OC(c1ccccc1)c1nccc2ccccc12)c1cc([N+](=O)[O-])cc([N+](=O)[O-])c1 (stereo not drawn) | 22.9
72 | CSc1nsc(SC)c1C(N)=O | 10.6

Row | SMILES | hERG current change (%, negative = inhibition) at 10uM [%]
73 | CCN(CC(=O)NCc1cccs1)C(=O)c1ccc(NS(=O)(=O)c2cccc([N+](=O)[O-])c2)cc1 | -19.7
74 | Cc1ccccc1C(=O)NCCCNC(=O)c1cnccn1 | 13.5
75 | COc1cc(N)c(Cl)cc1C(=O)OCC(=O)c1ccc2c(c1)NC(=O)CO2 | 1.68
76 | Cc1ccc(OCC(=O)Nc2ccccc2F)cc1C | 23.6
77 | CC(C)NC(=O)c1sc2c(c1C(=O)Nc1cccnc1)CCCC2 | -69.7
78 | C/C(=N\NC(=O)CN1CCN(S(=O)(=O)c2ccc(C)cc2)CC1)c1ccncc1 | -77.1
79 | Cc1ccc2c(c1)[C@@H]1CN(C)CC[C@@H]1N2S(=O)(=O)c1ccc(F)cc1.Cl | -29.1
80 | COc1ccc(Cc2noc(CN3CCN(C4CCc5ccccc5C4)CC3)n2)cc1OC (stereo not drawn) | -68.8
81 | O=C(O)C(=O)O.O=C(c1ccccc1)N1CCN(Cc2ccccc2)CC1 | -9.23
82 | Cc1ccc(OCC(=O)N2CCCCCCC2)cc1 | 7.87
83 | CN(C)S(=O)(=O)c1cccc(NC(=O)C2Cc3ccccc3CN2C(=O)c2ccccc2)c1 (stereo not drawn) | 4.2
84 | COc1cc(OC)cc(C(=O)NCc2cc(C)nc3ccccc23)c1 | -2.16
85 | CC1CC(C)CN(CCCNC(=O)c2ccc(CS(=O)(=O)Cc3cccc(Cl)c3)o2)C1 (stereo not drawn) | -69.1
86 | CC(Nc1nc(N2CCN(S(C)(=O)=O)CC2)nc2ccccc12)c1ccccc1 (stereo not drawn) | -60.9
87 | COc1ccccc1NC(=O)CSCc1cc(=O)n2ccsc2n1 | 13.3
88 | CC1CCCCN1C(=O)COC(=O)c1cc(-c2cccs2)nn1-c1ccccc1 (stereo not drawn) | 0.387
89 | Cl.Cn1nnnc1SCCNCc1ccccc1OCc1ccc(F)cc1 | -29.6
90 | Cc1ccccc1-c1nc(SCc2cccnc2)c2c(=O)n(C)c(=O)n(C)c2n1 | 10.5
91 | CCN(CC)CCCCN1c2ccccc2Sc2ccccc21.Cl | -61.7
92 | O=[N+]([O-])c1cccc(S(=O)(=O)Nc2ccc(Cc3ccncc3)cc2)c1 | -72.2
93 | CCOC(=O)N1CCN(C(=O)COc2ccc([N+](=O)[O-])cc2)CC1 | -43
